A selection: hits, their analogues and other compounds. The true share with any hit is near 21%.
HCV inh: HCV inhibition; Potency, µM (series often up to 41.8 µM), inactives show at the highest dose activity change, negative = inhibition, actives largely listed as inhibitors; Huh7.5.1 HCVcc-Cre infection, luciferase reporter, 44 h; actives 3.4% (n = 340,000); also: potency is read from the fitted curve at half-maximal effect; % is scaled to controls: 0 for no effect and ±100 for the full control effect
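1,000 cells/well; 4 h culture; + compound; + HCVcc-Cre (~0.5 moi); 44 h; luciferase substrate, RT 15 min; read 15 sec.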
AMA1 RON2 block: disrupts binding of P. falciparum AMA1 to RON2 | actives 0.2% (n = 360,000) | Potency, µM (top dose mostly 58.2 µM), without a hit: at the top dose activity change, negative = inhibition, hits mostly inhibitors | AID 720542 | AlphaScreen AMA1-biotinylated RON2 peptide binding;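 also: potency is read from the fitted curve at half-maximal effect; 0% = vehicle wells and -100% = peptide control; nearly all actives have a fitted effect of over 45% in size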
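AMA1 (3D7) with his tag at 25 nM final met compounds first, then biotinylated RON2 peptide at 25 nM; detection used donor plus acceptor beads, 10 µg/mL apiece, read by AlphaScreen after 30 min at room temperature.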
Shiga inhibitor: blocks Shiga toxin action in Vero cells. inhibition, % at 38.7 µM. Vero cells, Shiga toxin protein synthesis inhibition reporter. actives 9.2% (n = 290,000); in the data active = inhibition mostly above about 28%, no sharp cut-off; inactive = mostly below about 43%; also: 0% is about no effect
CHX counter: affects cycloheximide protein synthesis inhibition readout, counter-screen | cell reporter, cycloheximide protein synthesis inhibition counterscreen | max response, % | actives 12% (n = 300,000); in the data active = max response mostly above about 13%, no sharp cut-off; inactive = mostly below about 14%; also: read at 38.3 µM for the half of the compounds with a filed dose; 0% is about no effect
Pf growth 96h: inhibits malaria parasite growth, 96 h | P. falciparum luciferase reporter growth, 96 h | actives 6.9% (n = 320,000) | Potency, µM (top dose mostly 28.7 µM), for inactives: at the highest dose activity change, negative = inhibition, most hits filed as inhibitors | AID 504834; also: potency is read from the fitted curve at half-maximal effect; % is scaled to controls: 0 for no effect and ±100 for the full control effect
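Two parasite generations (96 h, 37 C, 5% CO2) of compound exposure in infected erythrocytes (0.05% parasitemia, 2% hematocrit). Luciferase-reporter P. falciparum; decreased luminescence indicates inhibited growth, aimed at apicoplast-acting delayed death.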
Pf growth 48h: P. falciparum growth inhibition at 48 hours (one generation) | actives 5.9% (n = 310,000) | Potency, µM (titrated, usually from 28.7 µM), for the others: at the highest dose activity change, negative = inhibition, most hits filed as inhibitors | P. falciparum luciferase growth in erythrocytes, 48 h | AID 504832; also: potency is read from the fitted curve at half-maximal effect; % is scaled to controls: 0 for no effect and ±100 for the full control effect
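Cell-based growth assay: transgenic P. falciparum expressing firefly luciferase, cultured in red cells within RPMI 1640 containing 0.5% w/v Albumax, 24 mM bicarbonate and gentamycin. A drop in luciferase activity indicates inhibition.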
Numbers without * were called inactive; ? = inconclusive; / = not tested or not shown; ! = a repeat was not active; [ ] = another dose, or the depositor's remark. Unless noted, calls follow the shape of the dose curve; as a rule, active = well fitted curve in the direction sought with a large enough effect; inconclusive = small, poorly fitted or top-dose-only effect, or another doubt; inactive = no such curve, though single readings can be large; an effect the other way counts as inactive or inconclusive.

SMILES	HCV inh	AMA1 RON2 block	Shiga inhibitor	CHX counter	Pf growth 96h	Pf growth 48h
CNC(=O)CO/N=C/c1ccc(N(C)C)cc1	6%	6%	29*	22*	77%	24%
O=C(CSc1ccc2c(c1)OCCO2)Nc1ccc(Br)cc1	-23%	3%	-32	-1	69%	38%
Cc1cccc(NC(=O)Nc2ccc(Br)cc2)n1	10%	-6%	59*	29*	1%	106%
CCOc1cc(S(=O)(=O)n2cc(-c3ccc(F)cc3)c(N)n2)cc(OCC)c1OCC	6.3µM*	-4%	-13	-2	/	8.3µM*
Cc1cc(C)n2nc(C(=O)N/N=C/c3cn(C)nc3C)nc2n1	-26%	4%	20	-1	-3%	24%
O=C(NCc1ccco1)Nc1ccc([N+](=O)[O-])cc1	-3%	3%	24	26*!	69%	7%
Cc1ccc(OCCN2CCN(C(=O)CCC(=O)Nc3nnc(C)s3)CC2)cc1	9%	5%	10	-1	?	-5%
CC(=O)COc1ccc2oc(=O)cc(-c3cc4ccccc4o3)c2c1	14µM*	-4%	-21	-3	?	-4%
CCOC(=O)/C=C/c1cnn(-c2ccccc2)c1	-6%	16%	169*	89*	231%	294%
O=C(Nc1ccc(S(=O)(=O)N2CCCC2)cc1)c1cnccn1	?	-3%	9	2	66%	-12%
Cc1ccnc(SCC(=O)c2cc3ccccc3o2)n1	-9%	11%	25	13*	8%	0%
Nc1cccnc1Oc1ccc(F)cc1	4%	-3%	25	14*	18%	1%
COc1ccc(NC(=O)c2ccc3ccccc3c2OC)cc1	-23%	5%	/	/	/	/
CCC1Oc2ccc(C)cc2N(CC(=O)N(Cc2ccncc2)Cc2ccco2)C1=O (stereo not drawn)	-5%	-9%	-8	-4	5%	12µM*
CCOc1cc(N2CCOCC2)c(OCC)cc1NC(=O)c1cc(S(=O)(=O)N2CCOCC2)ccc1Cl	?	16%	/	/	?	?
Cc1cc(N2CCCCC2)nc2c(C)cccc12	-16%	29%	2	1	0%	15%
NC1=NC[C@@H](Cc2ccc(O)cc2)N1CCc1cccc2ccccc12	21%	8%	19	1	1.9µM*	5.9µM*
COc1cccc(C(c2nnnn2Cc2ccccc2)N2CCN(C3CCCC3)CC2)c1OC (stereo not drawn)	-7%	-1%	-18	-3	2.3µM*	-5%
O=C1CCC(=O)N1CO	/	/	/	/	94%	59%
Cc1cc(OCCCCNC(C)C)cc(C(C)C)c1	?	-27%	-11	-5	6.6µM*	?
COc1ccc(OC)c(CN(CCN2CCOCC2)C(=O)Nc2ccccc2)c1	1%	8%[2.32 µM]	43*	9	39%	20%
Cc1oc(S(=O)(=O)N2CCCCC2)cc1NC(=O)Nc1ccc(Cl)cc1	-20%	-6%	16	-3	?	?
CC(C)(C)c1cc(NCc2ccccn2)n2ncc(-c3ccc(Cl)cc3)c2n1	?	78%	24	1	?	3.3µM*
O=C(CSc1ccccc1)NCc1cccnc1	9%	1%	-5	-4	-20%	-6%
Cc1ccc(NC(=O)c2oc3ccccc3c2COC(C)C)cc1S(=O)(=O)N1CCOCC1	?	-11%	/	/	/	/
SMILES	HCV inh	AMA1 RON2 block	Shiga inhibitor	CHX counter	Pf growth 96h	Pf growth 48h
COc1cc(-c2nnc(CSc3nnc(N)s3)o2)cc(OC)c1OC	-11%	-5%	-8	-4	-15%	10%
COc1cccc(-c2c(C(=O)N/N=C(\C)c3ccc(Cl)s3)nnn2-c2nonc2N)c1	-4%	52%	-7	-3	?	?
CCOc1ccccc1NC(=O)C(OC(=O)c1cc(C)oc1C)c1ccccc1 (stereo not drawn)	-9%	-28%	15	-1	?	13µM*
O=C(Nc1ccc2c(c1)OCCO2)C1CCN(C(=O)c2ccc(Cl)cc2)CC1	1%	-13%	48*	30*	-11%	1%
Cc1[nH]c2ccccc2c1C(=O)NS(=O)(=O)Nc1ccc(F)cc1	6%	4%	-11	-1	0%	?
O=C(Cn1ncc(N2CCCC2)c(Cl)c1=O)c1ccc(Cl)cc1	25%	-10%	90*	38*	245%	146%
COc1ccccc1N1CCN(S(=O)(=O)CCNC(=O)CCc2ccccc2)CC1	/	1%	/	/	/	/
C#CCNC(=O)C1=C[C@@H](c2cn(C(C)=O)c3ccccc23)C[C@@H](OCCCCO)O1	-7%[8.37 µM]	11%	1	8	?	?
CN(C)CCNC(=O)c1ccc2nc([C@@H]3O[C@H](CO)[C@H](O)[C@H](O)[C@H]3O)[nH]c2c1	/	19%	/	/	/	/
CC1CCN(C(=O)Cn2c3ccccc3c3nc4n(c(=O)c32)CCS4)CC1	-8%	2%	15	-5	?	?
S=C(NCc1ccncc1)Nc1ccc(Br)cc1Cl	?	5%	-8	12	-7%	-11%
CCN1C(=O)[C@H]2[C@@H](c3ccc(OC)cc3)N[C@]3(CCCN(Cc4ccc(C)cc4)C3=O)[C@H]2C1=O	/	3%	/	/	/	/
O=C(CN1C(=O)NC2(CCCC2)C1=O)NCCN1C(=O)S/C(=C\c2ccccc2F)C1=O	1%	10%	/	/	4.7µM*	?
Fc1ccccc1Cc1noc(CN(Cc2ccccn2)CC2CCCO2)n1 (stereo not drawn)	5%	23%	-4	-1	?	-11%
CCN(CC)C(=O)C(=O)Nc1ccc(OCc2ccccc2)cc1	6%	8%	23	14*	?	9%
COc1ccc(/C=C(\C#N)C(=O)Nc2cccc(C)n2)cc1	4%	2%	36*	25*	12%	31%
CCCCCc1nnc(NC(=O)C2CCCO2)s1 (stereo not drawn)	6%	-1%	67*	44*	/	90%
Cc1cc(C)n(-c2ccc(C(=O)Nc3ccc(S(=O)(=O)NCc4ccco4)cc3)cc2)n1	3.5µM*	-19%	29	22*	30%	13µM*
CC(C)(C)OC(=O)NCCCC[C@@H](C(=O)NCCCCCCCCCCC(=O)N1CCN(C(=O)OC(C)(C)C)CC1)n1cc(CCO)nn1	?	13%	/	/	2.6µM*	1.9µM*
Cc1ccc(N=Nc2c(N)[nH]n3c(=O)cc(C)nc23)cc1	?	26%	8	-2	?	?
CCN(CC)CCN(Cc1cc2cc3c(cc2[nH]c1=O)OCCO3)C(=O)NC1CCCCC1	3%	11%	-5	9	-3%	-9%
CC(=O)c1ccc(OCc2cc(C(=O)N3CCCCCCC3)no2)cc1	-21%	-3%	57*	57*	13µM*	-10%

Compound activity (PubChem BioAssay)
